Experimental data published in PubChem BioAssay (Tox21).
Inconclusive results are not listed. Where a call stands in place of a potency, no number is given. Calls of active or inactive are those of the source. Unless noted, the call rests on the fitted dose curve; in most records, active means well fitted curve in the direction sought with a large enough effect in the repeat runs; inconclusive means weak or mixed curves; inactive means no such curve, though single readings can be large; an effect the other way counts as inactive or inconclusive.

Tests used:
[1] = qHTS assay to identify small molecule antagonists of the glucocorticoid receptor (GR) signaling pathway - cell viability counter screen (AID 720693); further: nearly all actives have a fitted effect of over 55% in size
[2] = qHTS assay for identifying genotoxic compounds that show differential cytotoxicity against isogenic chicken DT40 cell lines with known DNA damage response pathways - wild type cell line (AID 743012); further: nearly all actives have a fitted effect of over 60% in size; further: potency means the concentration at half of the fitted maximal effect
Method in brief: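 Endpoint: CellTiter-Glo luminescence, 30 min RT. Cells: wild type DT40, 300/well. Exposure: compounds in DMSO, 40 h, 37 C/5% CO2, after ~0.5 h pre-incubation.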

[3] = qHTS assay for identifying genotoxic compounds that show differential cytotoxicity against isogenic chicken DT40 cell lines with known DNA damage response pathways - Rev3 mutant cell line (AID 743014); further: nearly all actives have a fitted effect of over 55% in size; further: potency means the concentration at half of the fitted maximal effect
[4] = qHTS assay for identifying genotoxic compounds that show differential cytotoxicity against isogenic chicken DT40 cell lines with known DNA damage response pathways - Rad54/Ku70 mutant cell line (AID 743015); further: nearly all actives have a fitted effect of over 60% in size; further: potency means the concentration at half of the fitted maximal effect
[5] = qHTS assay to identify small molecule antagonists of the androgen receptor (AR) signaling pathway - cell viability counter screen (AID 743033; further: nearly all actives have a fitted effect of over 45% in size)
[6] = qHTS assay to identify small molecule antagonists of the androgen receptor (AR) signaling pathway using the MDA cell line - cell viability counter screen (AID 743041; further: nearly all actives have a fitted effect of over 45% in size)
Method in brief: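 Using the breast carcinoma line MDA-kb2 AR-luc, test chemicals were co-incubated with R1881 for 16 h; CellTiter-Fluor reagent, added at 15.5 h, provided a fluorescence measure of live cells.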

[7] = molecular target: Androgen receptor (Homo sapiens) (UniProt P10275); assay: qHTS assay to identify small molecule antagonists of the androgen receptor (AR) signaling pathway (AID 743035; active means well fitted inhibition curve with a large enough effect in the signal ratio in the repeat runs, not every such curve was filed as active; the % refers to the signal ratio)
Sequence of Androgen receptor (Homo sapiens) (P10275 whole entry, looked up): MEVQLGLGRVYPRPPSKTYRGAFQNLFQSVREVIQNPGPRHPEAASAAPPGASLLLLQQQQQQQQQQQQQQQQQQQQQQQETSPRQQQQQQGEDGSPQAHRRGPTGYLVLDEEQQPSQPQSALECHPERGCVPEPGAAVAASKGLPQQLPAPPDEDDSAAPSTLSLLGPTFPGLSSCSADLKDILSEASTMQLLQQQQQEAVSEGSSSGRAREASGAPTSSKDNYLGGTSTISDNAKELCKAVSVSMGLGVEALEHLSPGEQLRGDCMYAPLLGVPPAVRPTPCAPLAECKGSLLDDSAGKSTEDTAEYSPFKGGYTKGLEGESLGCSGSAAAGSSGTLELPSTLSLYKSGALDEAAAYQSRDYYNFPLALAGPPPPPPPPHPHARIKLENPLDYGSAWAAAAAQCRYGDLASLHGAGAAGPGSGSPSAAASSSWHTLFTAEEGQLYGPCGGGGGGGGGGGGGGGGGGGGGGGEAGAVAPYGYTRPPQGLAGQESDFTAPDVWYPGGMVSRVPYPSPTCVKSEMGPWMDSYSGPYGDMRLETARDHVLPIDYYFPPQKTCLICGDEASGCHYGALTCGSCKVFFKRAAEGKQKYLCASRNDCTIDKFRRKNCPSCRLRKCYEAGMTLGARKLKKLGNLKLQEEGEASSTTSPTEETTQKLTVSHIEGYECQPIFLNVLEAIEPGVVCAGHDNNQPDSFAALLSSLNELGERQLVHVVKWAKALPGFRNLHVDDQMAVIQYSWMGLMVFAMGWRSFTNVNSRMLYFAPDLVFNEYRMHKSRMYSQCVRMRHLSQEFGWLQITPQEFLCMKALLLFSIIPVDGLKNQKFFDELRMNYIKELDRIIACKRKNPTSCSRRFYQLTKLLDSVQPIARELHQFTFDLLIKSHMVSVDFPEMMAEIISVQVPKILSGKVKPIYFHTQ
Method in brief: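 R1881 agonist challenge of a HEK293 UAS-beta-lactamase AR reporter line in the presence of compound (16 h, 37C); signal taken as FRET fluorescence after 2 h with LiveBLAzer B/G substrate at room temperature.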

[8] = molecular target: Androgen receptor (Homo sapiens) (UniProt P10275); assay: qHTS assay to identify small molecule agonists of the androgen receptor (AR) signaling pathway (AID 743036; active means well fitted activation curve with a large enough effect in the signal ratio in the repeat runs, with a control signal flat, not every such curve was filed as active; the % refers to the signal ratio)
Method in brief: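 Quantitative HTS of the Tox21 10K library in HEK293 cells bearing a stably integrated UAS-controlled beta-lactamase reporter. Compound exposure lasted 16 h at 37C. Reporter activity was detected by FRET substrate fluorescence after 2 h at room temperature.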

[9] = molecular target: Androgen receptor (Homo sapiens) (UniProt P10275); assay: qHTS assay to identify small molecule agonists of the androgen receptor (AR) signaling pathway using the MDA cell line (AID 743040; further: nearly all actives have a fitted effect of over 20% in size)
Method in brief: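 Stable MMTV-luciferase reporter in MDA-kb2 cells; note the promoter carries GR as well as AR response elements. 16 h compound treatment, 37C, 0% CO2; ONE-Glo luminescence endpoint.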

[10] = molecular target: Androgen receptor (Homo sapiens) (UniProt P10275); assay: qHTS assay to identify small molecule antagonists of the androgen receptor (AR) signaling pathway using the MDA cell line (AID 743042; further: nearly all actives have a fitted effect of over 55% in size)
Method in brief: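 Antagonist mode: compounds plus R1881 agonist added to MDA-kb2 AR-luc cells, incubated 16 h at 37C. Luciferase reporter luminescence quantified, with multiplexed CellTiter-Fluor readout for cell viability.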

Row | Compound | Potency [1] | Potency [2] | Potency [3] | Potency [4] | outcome [5] | outcome [6] | Potency [7] | outcome [8] | outcome [9] | outcome [10]
1 | Cc1ccccc1C | inactive | inactive | inactive | inactive | inactive | inactive | – | – | – | –
2 | NC(Cc1c[nH]c2ccccc12)C(=O)O (stereo not given) | inactive | inactive | inactive | inactive | inactive | inactive | – | – | – | –
3 | Cc1nc([N+](=O)[O-])cn1-c1ccc([N+](=O)[O-])cc1 | inactive | inactive | inactive | inactive | inactive | inactive | – | – | – | –
4 | C=CC(C)(O)CC/C=C(\C)CC (stereo not given) | inactive | inactive | inactive | inactive | inactive | inactive | – | – | – | –
5 | CCCCCCCCCCCCCCCCI | inactive | inactive | inactive | inactive | inactive | inactive | inactive | inactive | inactive | inactive
6 | N#CCCOCCOCCC#N | inactive | inactive | 61.1 µM (active) | inactive | inactive | inactive | – | – | – | –
7 | SCCSCCS | inactive | inactive | inactive | inactive | inactive | inactive | – | – | – | –
8 | CC1=NN(c2ccc(S(=O)(=O)O)cc2)C(=O)C1N=Nc1ccccc1 (stereo not given) | inactive | inactive | inactive | inactive | inactive | – | – | – | – | –
9 | Cc1ccc(S(=O)(=O)NC(=O)NC2CCCCCCC2)cc1 | inactive | inactive | inactive | inactive | inactive | inactive | – | – | – | –
10 | Cc1cc(C)cc([N+](=O)[O-])c1 | inactive | inactive | inactive | inactive | inactive | inactive | – | – | – | –
11 | O=C(O)C(=O)Nc1cccc(-c2nn[nH]n2)c1 | inactive | inactive | inactive | inactive | inactive | inactive | – | – | – | –
12 | NCCc1ccn[nH]1 | inactive | inactive | inactive | inactive | inactive | inactive | inactive | inactive | inactive | inactive
13 | Nc1ccc(S(=O)(=O)Nc2ccccn2)cc1 | inactive | inactive | inactive | inactive | inactive | inactive | inactive | – | inactive | inactive
14 | F[Si-2](F)(F)(F)(F)F | inactive | inactive | inactive | inactive | inactive | inactive | – | – | – | –
15 | COc1ccc(N=Nc2cc(C)c(N=Nc3ccc(S(=O)(=O)O)cc3)cc2OC)cc1 | inactive | inactive | inactive | inactive | inactive | inactive | – | – | – | –
16 | COCC(=O)Nc1c(I)c(C(=O)NCC(O)CO)c(I)c(C(=O)N(C)CC(O)CO)c1I (stereo not given) | inactive | inactive | inactive | inactive | inactive | inactive | inactive | inactive | inactive | inactive
17 | O=CN1CCOCC1 | inactive | inactive | inactive | inactive | inactive | inactive | – | inactive | inactive | inactive
18 | Cc1cccc(C(=O)O)c1[N+](=O)[O-] | inactive | inactive | inactive | inactive | inactive | inactive | – | – | – | –
19 | Cc1ncc([N+](=O)[O-])n1CC(O)CCl (stereo not given) | inactive | inactive | inactive | inactive | inactive | inactive | inactive | – | inactive | inactive
20 | Cc1cccc(Nc2ccncc2S(=O)(=O)NC(=O)NC(C)C)c1 | inactive | inactive | inactive | inactive | inactive | inactive | – | – | – | –
21 | CNC(=O)NC | inactive | inactive | inactive | inactive | inactive | inactive | inactive | inactive | inactive | inactive
22 | CCCOCCOCCOCCO | inactive | inactive | inactive | inactive | inactive | inactive | inactive | – | inactive | inactive
23 | CO[Si](CCCS)(OC)OC | inactive | inactive | inactive | inactive | inactive | inactive | – | – | – | –
24 | COc1ccc(/C=N/NC(=O)c2ccncc2)cc1OC | inactive | inactive | inactive | inactive | inactive | inactive | inactive | inactive | inactive | inactive
25 | O=C(O)c1ccccc1C(=O)OCc1ccccc1 | inactive | inactive | inactive | inactive | inactive | inactive | – | inactive | inactive | inactive
26 | CCCCCCCCCCCCCCCC(=O)NCCO | inactive | inactive | inactive | inactive | inactive | inactive | – | – | – | –
27 | CO[Si](CCCCl)(OC)OC | inactive | inactive | inactive | inactive | inactive | inactive | – | – | – | –
28 | O=C(O)c1ccccc1C(=O)Nc1ccc(S(=O)(=O)Nc2nccs2)cc1 | inactive | inactive | inactive | inactive | inactive | inactive | inactive | inactive | inactive | inactive

Row | Compound | Potency [1] | Potency [2] | Potency [3] | Potency [4] | outcome [5] | outcome [6] | Potency [7] | outcome [8] | outcome [9] | outcome [10]
29 | C[N+](C)(C)CC(O)CCl (stereo not given) | inactive | inactive | inactive | inactive | inactive | inactive | – | – | – | –
30 | Cc1ccccc1N1CCN(CCc2nnc3n2CCCC3)CC1 | inactive | inactive | inactive | inactive | inactive | – | – | – | – | –
31 | OC(CCN1CCCCC1)(c1ccccc1)c1ccccc1 | inactive | 13.3 µM (active) | 23.7 µM (active) | 21.1 µM (active) | inactive | – | inactive | inactive | inactive | inactive
32 | CCNC(=O)/C=C/c1cccc(Br)c1 | inactive | inactive | inactive | inactive | inactive | inactive | – | – | inactive | –
33 | CCCCCCCCCCC | inactive | inactive | inactive | inactive | inactive | inactive | inactive | inactive | inactive | inactive
34 | CCCCC[Si](OCC)(OCC)OCC | inactive | inactive | inactive | inactive | inactive | inactive | – | inactive | inactive | inactive
35 | O=c1[nH]c(=O)c2ccccc2o1 | inactive | inactive | inactive | inactive | inactive | inactive | – | – | inactive | inactive
36 | CCC(O)C(C)(C)C (stereo not given) | inactive | inactive | inactive | inactive | inactive | inactive | – | – | – | –
37 | O=C1NC2NC(=O)NC2N1 (stereo not given) | inactive | inactive | inactive | inactive | inactive | inactive | – | – | – | –
38 | CN(C)CCOCCN(C)CCO | inactive | inactive | inactive | inactive | inactive | inactive | – | – | – | –
39 | CCCCCC(=O)OCC | inactive | inactive | inactive | inactive | inactive | inactive | – | – | – | –
40 | CC(=O)Nc1ncc([N+](=O)[O-])s1 | inactive | inactive | inactive | inactive | inactive | inactive | – | – | – | –
41 | COc1cc2c3cc1Oc1cc(ccc1O)C[C@@H]1c4c(cc(OC)c(O)c4Oc4ccc(cc4)C[C@@H]3N(C)CC2)CC[N+]1(C)C | inactive | inactive | inactive | inactive | inactive | inactive | – | – | – | –
42 | CC1CCC(C(C)(C)S)C(=O)C1 (stereo not given) | inactive | inactive | inactive | inactive | inactive | inactive | – | – | – | –
43 | C[C@H](CCC(=O)NCC(=O)O)[C@H]1CC[C@H]2[C@@H]3[C@H](O)C[C@@H]4C[C@H](O)CC[C@]4(C)[C@H]3C[C@H](O)[C@]12C | inactive | inactive | inactive | inactive | inactive | inactive | – | – | – | –
44 | CCN1CN(CC)CN(CC)C1 | inactive | inactive | inactive | inactive | inactive | inactive | – | – | – | –
45 | Cc1ccc2c(c1)c1c3n2CCNC3CCC1 (stereo not given) | inactive | 11.9 µM (active) | 11.9 µM (active) | 16.8 µM (active) | inactive | inactive | – | – | – | –
46 | CCS(=O)(=O)CCn1c([N+](=O)[O-])cnc1C | inactive | inactive | inactive | inactive | inactive | inactive | – | – | – | –
47 | NS(=O)(=O)c1ccccc1OC(F)(F)F | inactive | inactive | inactive | inactive | inactive | inactive | – | – | – | –
48 | C1=C\CC/C=C\CC/1 | inactive | inactive | inactive | inactive | inactive | inactive | – | – | – | –
49 | C[C@H](CCC(=O)O)[C@H]1CC[C@H]2[C@@H]3[C@H](O)C[C@@H]4C[C@H](O)CC[C@]4(C)[C@H]3C[C@H](O)[C@]12C | inactive | inactive | inactive | inactive | inactive | inactive | – | – | – | –
50 | C/C=C(\C)C(=O)OCC/C=C\CC | inactive | inactive | inactive | inactive | inactive | inactive | – | – | – | –
51 | NS(=O)(=O)c1ccc(Cl)c(S(N)(=O)=O)c1 | inactive | inactive | inactive | inactive | inactive | inactive | – | – | – | –
52 | CCN(CCC#N)c1ccccc1 | inactive | inactive | inactive | inactive | inactive | inactive | – | – | – | –
53 | CC(=O)N(CC(O)CO)c1c(I)c(C(=O)NCC(O)CO)c(I)c(C(=O)NCC(O)CO)c1I (stereo not given) | inactive | inactive | inactive | inactive | inactive | inactive | – | – | – | –
54 | CC(C)C(=O)c1ccccc1 | inactive | inactive | inactive | inactive | inactive | inactive | – | – | – | –
55 | CC(=O)c1ccc(OCC(=O)N2CCCCC2)cc1 | inactive | inactive | inactive | inactive | inactive | inactive | – | – | – | –
